The campaign covered roughly 150,000 compounds. About 540 (0.36%) showed an effect of 50% or more. Many of the other results were omitted from the sample, so strong results are more common in it than they were.

21 compounds from ChEMBL document CHEMBL4888484, “Replenishing the malaria drug discovery pipeline: Screening and hit evaluation of the MMV Hit Generation Library 1 (HGL1) against asexual blood stage Plasmodium falciparum ,using a nano luciferase reporter read-out” (2022) can be followed below.

This test concerns Plasmodium falciparum. Nature of the test: Primary screen in NF54 nanoGlo assay, in single point, at 2uM, 72h; a lower Z score goes with more inhibition. In kind it is functional, Erythrocyte. Conditions: timepoint 72 hour.
Consider `COc1ccccc1-n1nc(C)c(Cc2ccccc2)c1O`, for which the “% Inhibition” value was 31% and the Z score is -3.49.
Taken in the same sequence, the figures for `CNC(=O)[C@@H]1C[C@@H](NCc2ccc(C(F)(F)F)cc2)CN1CC(c1ccccc1)c1ccccc1` were 2% and -0.22.
Taken in the same sequence, the figures for `COc1ccc(-c2cc3n(n2)C[C@@](C)(C(=O)NCc2ccccc2OC)N(c2ccc(C)cc2)C3=O)cc1` were -4% and 0.55.
The matching figures for `CCCCn1c(NC(=O)c2ccccc2)c(S(=O)(=O)c2ccc(C)cc2)c2nc3ccccc3nc21`: 0% and -0.03.
For `Cc1cccc([C@@H](NC(=O)Nc2ncco2)C(F)(F)F)c1`, the “% Inhibition” value turned out to be 54% and the Z score is given as 1.59.
Taken in the same sequence, the figures for `CN(C)c1ccc(NC(=O)CCCc2ccc3[nH]c(=O)[nH]c3c2)nc1` were 0% and 0.04.
Regarding `O=C(NCCN1CCCCC1)c1n[nH]c2c1CCc1ccccc1-2`, the “% Inhibition” value is recorded as 52% and the Z score was -0.47.
The matching figures for `COc1cc(NC(=O)Cc2ccc(OC)c(OC)c2)ncn1`: 8% and -1.51.
Taken in the same sequence, the figures for `COc1ccc(-c2nn3c(N4CCN(C)CC4)cc(C)nc3c2C)cc1OC` were -11% and 2.19.
For the compound `Fc1ccc(C2=C[C@@H](c3ccc(Cl)cc3)N3N=C(c4ccc(Cl)cc4)NC3=N2)cc1`, the “% Inhibition” value was found to be 96% and the Z score is -14.66.
Taken in the same sequence, the figures for `c1ccc(-c2nc(NC3CCCC3)c3oc(-c4ccccc4)nc3n2)cc1` were -7% and 0.89.
Taken in the same sequence, the figures for `C[n+]1ccc(-c2ncc(-c3ccccc3)o2)c2ccccc21` were 75% and -5.73.
The matching figures for `COc1ccc(C(=O)c2ccccc2C(=O)Nc2cn[nH]c2)cc1`: -8% and 1.57.
For the compound `CCN1CCN(c2c(CN(C(=O)NC3CCCCC3)C(C)C)c(C)nn2-c2cccc(F)c2)CC1`, the “% Inhibition” value was found to be -10% and the Z score is listed as 1.04.
In the case of `Cc1ccc(OS(=O)(=O)c2ccc3c(c2)NC(=O)CO3)c(Br)c1`, the “% Inhibition” value is -5% and the Z score came to 0.38.
Taken in the same sequence, the figures for `C[C@H](O)CN1CCN(Cc2cn3ccccc3c2C#N)CC1` were -13% and 2.38.
The matching figures for `COc1ccc(C)c2sc(N(CCCN(C)C)C(=O)c3ccnn3C)nc12`: -7% and 1.27.
With `Cc1nc2ccc(NC(=O)C3C4C=CC(C4)C3C(=O)O)cc2s1` (configuration not stated), the “% Inhibition” value was 7% and the Z score came out at -1.15.
The matching figures for `O=c1[nH]c2cc(Br)c(S(=O)(=O)Nc3cccnc3)cc2[nH]1`: 3% and -0.54.
Taken in the same sequence, the figures for `COc1ccccc1NC(=O)C1C(=O)NC23CCCCC2C1c1ccccc1O3` (configuration not stated) were -8% and 1.04.
Taken in the same sequence, the figures for `Cc1ccn(C2CCN(C(=O)C(C)(C)c3c[nH]cn3)CC2)n1` were -6% and 1.19.
